# Test results taken from PubChem BioAssay AID2401 (Southern Research Specialized Biocontainment Screening …, 2010).
# Among all 2,200 compounds or so, about 530 (24%) were called active.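 Rule for the calls: active = inhibition above a set limit at one or more concentrations of the dose series; inactive = inhibition under that limit at every dose.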 Not all results are given here. Potency and affinity values are given separately.
# Experiment: nmpC-GFP reporter counter-screen in S. Typhimurium, dose response, counter-screen for PhoP regulon inhibitor project, Salmonella Typhimurium, GFP fluorescence (AID 2401);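 note: S. typhimurium with Mg-insensitive nmpC-GFP reporter grown at 10 µM Mg2+; drop in reporter fluorescence reflects general culture growth inhibition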
# Conditions: 4 h; series mostly up to 150 µM; inhibition: at the top concentration
row,SMILES,inhibition
1,Clc1ccccc1OCCn1ccnc1,-11.3% (inactive)
2,Cc1ccc(C(=O)NCc2ccc(Cl)cc2)o1,15.7% (inactive)
3,S=C(Nc1ccc2snnc2c1)N1CCN(c2ccccn2)CC1,34.2% (inactive)
4,CC1CN(C(=O)CCc2ccccc2)C(C)CN1C(=O)CCc1ccccc1 (stereo unspecified),1.08% (inactive)
5,O=C(NC(NC(=S)Nc1ccc(Cl)cc1)C(Cl)(Cl)Cl)c1ccco1 (stereo unspecified),-30.7% (inactive)
6,Cc1ccc(NC(=S)NC(NC(=O)c2ccco2)C(Cl)(Cl)Cl)cc1 (stereo unspecified),12.3% (inactive)
7,O=c1c(Br)c(Br)cnn1-c1ccccc1,26.3% (inactive)
8,Clc1ccc(-c2csc3ncnc(N4CCc5ccccc5C4)c23)cc1,-19.2% (inactive)
9,CCOC(=O)c1sc2nccc(N(C)C)c2c1N=CNOCc1c(F)cccc1Cl,0.78% (inactive)
10,CCCCCn1c(C(C)NC(=O)CCC)nc2ccccc21 (stereo unspecified),4.48% (inactive)
11,O=C(NC(c1ccc(Cl)cc1)c1c(O)ccc2ccccc12)c1ccccc1 (stereo unspecified),-14.6% (inactive)
12,Cc1ccc2cccnc2c1NC(=S)NC(=O)c1ccccc1,3.45% (inactive)
13,O=C(Cc1ccccc1)NC1c2ccccc2-c2ccccc21,-12.7% (inactive)
14,O=C(CSc1nnc(-c2ccc(O)cc2)n1-c1ccccc1)CC(=O)Nc1ccccc1,15.1% (inactive)
15,O=C(OCC1COc2ccccc2O1)c1ccccc1F (stereo unspecified),-18.5% (inactive)
16,CC1=C(C(=O)OCC2CCCO2)C(c2cccc(C(F)(F)F)c2)C2=C(CC(c3ccco3)CC2=O)N1 (stereo unspecified),-25.9% (inactive)
17,O=S(=O)(Nc1ccc(Cc2ccncc2)cc1)c1ccc(Br)s1,-31.1% (inactive)
18,Cn1ncc(N=Cc2ccccc2O)c1C(=O)Nc1ccccc1,8.45% (inactive)
19,N#CC1=C(N)Oc2c(O)cc3ccccc3c2C1c1ccsc1 (stereo unspecified),-14.3% (inactive)
20,O=C(CSCc1ccccc1)Nc1ccc2c(c1)OCO2,-7.93% (inactive)
21,CCOc1cc(CNn2cnnc2)ccc1OCC(=O)NC1CCCCC1,-8.61% (inactive)
22,O=C(CCCNS(=O)(=O)c1ccccc1)NCc1ccco1,-22.5% (inactive)
23,Cc1ccc(C(=O)Nc2ccc3c(c2)OCO3)o1,18.3% (inactive)
24,Clc1ccc(-c2cnc3n2CCC3)cc1,15% (inactive)

row,SMILES,inhibition
1,Clc1ccc(C[n+]2cc(-c3ccc(Cl)cc3)n3c2CCC3)cc1,36.7% (inactive)
2,COC(=O)Cc1c(O)ccn(Cc2ccc(F)cc2)c1=O,-29.4% (inactive)
3,O=C(O)Cn1cc(C(=O)c2ccco2)c2ccccc21,2.21% (inactive)
4,CCn1cc(C(=O)O)c(=O)c2cc(OC)ccc21,32.4% (inactive)
5,O=C(Nc1ccc(NC(=O)C23CC4CC(CC(C4)C2)C3)cn1)c1ccco1,-21.7% (inactive)
6,Oc1ccc(-c2n[nH]c(=S)n2-c2ccc3c(c2)OCCO3)c(O)c1,-14.8% (inactive)
7,Nn1c(COc2cccc(Br)c2)nnc1SCC(=O)N1CCc2ccccc2C1,-13.3% (inactive)
8,c1ccc2c(C3=NNC(=NC4CC4)SC3)c[nH]c2c1,13.1% (inactive)
9,O=C(Nc1cnn(Cc2ccc(Cl)cc2Cl)c1)c1noc2c1CCCC2,-3.26% (inactive)
10,CC(=O)c1c(N2CCN(C(=O)C3CCCO3)CC2)nc(=S)n(-c2ccccc2)c1C (stereo unspecified),-21.4% (inactive)
11,Nc1ccccc1NC1=CC(=O)CC(c2ccco2)C1 (stereo unspecified),9.99% (inactive)
12,CCOC(=O)C1=NNC2(c3ccc(Cl)cc3)C(=O)N(c3cc(C)cc(C)c3)C(=O)C12 (stereo unspecified),-3.41% (inactive)
13,NC1=NC(=Nc2ccc(Cl)cc2)c2ccccc21,-24.5% (inactive)
14,C=CCNCC#CCOc1ccc(OC)cc1,-14.8% (inactive)
15,O=C1NC2=C(CCc3ccccc32)C(c2ccc(Br)cc2)N1 (stereo unspecified),6.23% (inactive)
16,Cc1nc(C(=O)Nc2ccc(Cl)cc2)nn1-c1ccc([N+](=O)[O-])cc1,-32.7% (inactive)
17,O=c1[nH]c2cc3c(cc2cc1CN(CCc1ccccc1)Cc1nnnn1CC1CCCO1)OCO3 (stereo unspecified),18.2% (inactive)
18,Cc1cc(-c2csc(NC(=O)c3ccc(S(=O)(=O)N(C)C)cc3)n2)c(C)n1-c1ccccc1,12.5% (inactive)
19,Cc1cc(C(=O)NCc2ccco2)no1,-21.8% (inactive)
20,COc1ccc(-c2cc(-c3ccc(OC)c(OC)c3)n[nH]2)c(O)c1,14.4% (inactive)
21,COCCNC(=O)c1ccccc1NS(=O)(=O)c1ccc(Br)s1,-25.5% (inactive)
22,Cc1cccn2cc(CSc3nnc(Nc4ccc(C(C)C)cc4)s3)nc12,8.71% (inactive)
23,CCC(CC)C(=O)N1c2ccc(F)cc2CCC1C (stereo unspecified),4.44% (inactive)
24,CC1(C)CC(=O)C2=C(C1)N(Cc1ccccc1)C(=O)C2(O)C(F)(F)F (stereo unspecified),-24.5% (inactive)

row,SMILES,inhibition
1,COc1ccc(CNc2nc3c(c(=O)[nH]c(=O)n3C)n2CCCc2ccccc2)cc1,-4.23% (inactive)
2,COC(=O)c1cc(C#N)c(Oc2cccc(C)c2C)nc1C,-23.6% (inactive)
3,COC(=O)CN1C(c2ccc(OC)cc2)=Nc2ccc(Cl)cc2C1c1ccccc1 (stereo unspecified),-26.8% (inactive)
4,CCCCn1c(O)c(C(CC)=Nc2ccc3c(c2)CCC3)c(=O)[nH]c1=O,-7.34% (inactive)
5,Cc1ccc(C(=O)N2CC3(C(C)C)CN(C(=O)c4ccc(C)cc4)CC(C(C)C)(C2)C3=O)cc1,-24.9% (inactive)
6,Cc1ccc(C(=O)C(OC(=O)COc2ccccc2C)c2ccccc2)cc1 (stereo unspecified),0.19% (inactive)
7,Cc1cc(C)c(NC(=O)COc2ccccc2C(=O)Nc2ccc3c(c2)oc2ccccc23)c(C)c1,-12.5% (inactive)
8,CC1(C)CC(=O)C=C(Nc2ccccc2NC(=O)c2cnccn2)C1,-11.4% (inactive)
9,COc1cc(C2NC(=O)NC(c3ccccc3)=C2C(C)=O)ccc1OCC(=O)O (stereo unspecified),-5.18% (inactive)
10,Cc1c(/C=C/C(=O)c2ccccc2)cnn1C,-35.3% (inactive)
11,Cc1ccc(C(=O)c2ccccc2C(=O)O)c(O)c1,5.97% (inactive)
12,COc1cccc(OC)c1C(=O)NC(=S)Nc1cc(-c2nc3ccccc3[nH]2)ccc1Cl,15.3% (inactive)
13,Cc1cc(C=O)c(C)n1-c1ccc(Oc2ccc([N+](=O)[O-])cn2)cc1,0.24% (inactive)
14,CCCn1c(SCC(=O)NCCc2ccccc2)nnc1-c1cccnc1,-16.1% (inactive)
15,O=[N+]([O-])c1ccc(N2CCN(CCOc3nonc3-c3ccccc3)CC2)c(Cl)c1,-27.8% (inactive)
16,Cc1ccc(S(=O)(=O)c2c(N)n(NC(=O)c3ccco3)c3nc4ccccc4nc23)cc1,-18.7% (inactive)
17,Cc1c(Cl)cccc1NC(=O)CSc1ncnc2c1cnn2CCc1ccccc1,-13.4% (inactive)
18,Cc1cccc(NC(=S)NC(NC(=O)c2ccco2)C(Cl)(Cl)Cl)c1 (stereo unspecified),-26.1% (inactive)
19,CN(C)CCOC(=O)Cc1ccc(Cl)cc1,-18.6% (inactive)
20,O=C(CN1C(=O)c2ccccc2C1=O)N1CCN(c2ccccn2)CC1,-25.8% (inactive)
21,COC(=O)c1ccccc1Oc1cnc2ccccc2n1,-28.7% (inactive)
22,Brc1ccc(NC2=Nc3ccccc3CC2)cc1,-11.1% (inactive)
23,COc1ccc(N(CC(=O)Nc2ccccc2SC)S(C)(=O)=O)cc1OC,-12.1% (inactive)
